The numbers were not newly measured in PubChem BioAssay AID977611, which cites them from elsewhere.

The data set can be described thus: PubChem AID 977611. The settings on record: PDB protein-ligand complexes, literature Kd.

About 3,900 (100%) of roughly 3,900 compounds were called active. No cut-off is given here; in the data, nearly all actives have Kd up to about 4200 µM. The set was probably picked from earlier hits. Some of the results follow. *1 amine or outer side, *2 acyl side, *3 side chain or, on linkers, in order; H or OH if unused. Where a SMILES comes first, the peptide text is derived from it. Non-standard residues stand in square brackets, D forms with d. Square brackets hold non-standard residues; d marks the D form. Residues, ends and D or L forms follow the SMILES beside them. Bridges are numbered along the chain shown (N, C = ends). Peptide text beside a SMILES is read from it. [ ]: non-standard residue; d: D form. * marks the point of attachment. X1 = C[C@@](/C=C/CC=[*:3])(N[*:1])C(=O)[*:2]; Orn(CH(NH2)2) = NC(N)NCCC[C@H](N)C(=O)O; Benzoyl(4-Br) = O=C(c1ccc(Br)cc1)*; Benzoyl(4-F) = O=C(c1ccc(F)cc1)*; S5 = C=CCCC[C@](C)(N)C(=O)O; ΔPro = O=C(O)[C@@H]1C=CCN1

What is called Kd is the constant that tells how readily two partners part at equilibrium. On to H-EDMYRAADEIAKE-OH, for which the Kd (protein: E3 ubiquitin-protein ligase RNF31 HOIP 5-180, PDB entry 4oyk) was 0.18 µM (active).
On to `CO/N=C(\C(=O)N[C@@H]1C(=O)N2C(C(=O)O)=C(COC(C)=O)CS[C@H]12)c1csc(N)n1`, for which the Kd (protein: PA4794, PDB entry 4kot) was 3.5 µM (active).
With `CO/N=C(\C(=O)N[C@@H]1C(=O)N2C(C(=O)O)=C(COC(N)=O)CS[C@H]12)c1ccco1`, the Kd (protein: PA4794, PDB entry 4kov) was 177 µM (active).
For the compound `Cc1oc2ccc(NS(=O)(=O)c3ccc(Cl)cc3)cc2c1C(=O)O`, for the setting “protein: Non-structural protein 5, PDB entry 3vws”, the Kd was 225 µM (active).
Take `CC[C@H](C)[C@H](NC(=O)[C@H](CCCCNC(=O)c1ccc(Br)cc1)NC(=O)[C@H](CO)NC(=O)[C@@H](NC(=O)[C@@H]1CCCN1C(=O)[C@@H](N)Cc1c[nH]c2ccccc12)[C@@H](C)O)C(=O)O` (H-WPTSK(Benzoyl(4-Br))I-OH): the Kd (protein: Golgi-associated PDZ and coiled-coil motif-containing protein CAL PDZ (CALP) domain, PDB entry 4nmv) is 11.1 µM (active).
For the compound `CC[C@H](C)[C@H](NC(=O)[C@H](CCCCNC(=O)c1ccc(F)cc1)NC(=O)[C@H](CO)NC(=O)[C@@H](NC(=O)[C@@H]1CCCN1C(=O)[C@@H](N)Cc1c[nH]c2ccccc12)[C@@H](C)O)C(=O)O` (H-WPTSK(Benzoyl(4-F))I-OH), the Kd (protein: Golgi-associated PDZ and coiled-coil motif-containing protein CAL PDZ (CALP) domain, PDB entry 4nms) is 11.4 µM (active).
H-WPK(Ac)SII-OH: the Kd (protein: Golgi-associated PDZ and coiled-coil motif-containing protein CAL PDZ (CALP) domain, PDB entry 4nmp) was 91.9 µM (active).
With `CN1CC/C=C/CCCCCCC(=O)Cc2c(Cl)c(O)cc(O)c2C1=O`, where the note is “protein: Hsp90 N-terminal domain, PDB entry 4ce1”, the Kd is 41.8 µM (active).
`CN1CC/C=C/CCCCCC(=O)Cc2c(Cl)c(O)cc(O)c2C1=O`: the Kd (protein: Hsp90 N-terminal domain, PDB entry 4ce2) is 144 µM (active).
For `CN1CCC/C=C\CCCC(=O)Cc2c(Cl)c(O)cc(O)c2C1=O`, the Kd (protein: Hsp90 N-terminal domain, PDB entry 4ce3) was 110 µM (active).
As for `O=c1cc(-c2ccc(O)cc2)oc2ccccc12`, the dissociation constant (Kd) (protein: Tankyrase-2, PDB entry 4kzq) was 0.788 µM (active).
For `CC[C@H](C)[C@H](NC(=O)[C@@H]1CCCN1C(=O)CNC(=O)[C@H](CC(N)=O)NC(=O)[C@@H]1CCCN1C(=O)[C@H](CO)NC(=O)[C@H](Cc1ccccc1)NC(=O)[C@H](CC(C)C)NC(=O)[C@H](Cc1ccc(O)cc1)NC(=O)[C@@H](N)CC(N)=O)C(=O)N[C@@H](C)C(=O)N[C@@H](CCCNC(N)N)C(=O)N[C@@H](C)C(=O)N[C@@H](Cc1c[nH]c2ccccc12)C(=O)O` (H-NYLFSPNGPIA[Orn(CH(NH2)2)]AW-OH), the Kd (protein: Ephrin type-B receptor 4, PDB entry 2bba) was 0.07 µM (active).
In the case of `CC(C)C[C@H](NC(=O)[C@@H]1CCCN1C(=O)[C@H](CO)NC(=O)[C@H](Cc1ccc(O)cc1)NC(=O)[C@@H](NC(=O)[C@H](Cc1c[nH]c2ccccc12)NC(=O)[C@H](CO)NC(=O)[C@H](CCCNC(N)N)NC(=O)[C@H](CCC(=O)O)NC(=O)[C@H](CC(=O)O)NC(=O)[C@@H](NC(=O)[C@@H]1C=CCN1C(=O)[C@H](Cc1ccccc1)NC(=O)[C@@H](N)Cc1ccc(O)cc1)[C@@H](C)O)C(C)C)C(=O)N[C@@H](Cc1c[nH]cn1)C(=O)O` (H-YF[ΔPro]TDE[Orn(CH(NH2)2)]SWVYSPLH-OH), the dissociation constant Kd (protein: clathrin adaptor AP-2 complex subunit beta-1, PDB entry 3h1z) was 22 µM (active).
Take `CC(C)C[C@H](NC(=O)[C@H](Cc1ccc(O)cc1)NC(=O)[C@H](CO)NC(=O)CNC(=O)[C@H](Cc1ccc(O)cc1)NC(=O)[C@@H]1CCCN1C(=O)[C@H](Cc1ccc(O)cc1)NC(=O)[C@H](Cc1c[nH]c2ccccc12)NC(=O)[C@@H](NC(=O)[C@@H](N)CCCNC(N)N)C(C)C)C(=O)N[C@H](C(=O)N[C@@H](C)C(=O)N[C@@H](CO)C(=O)NCC(=O)N[C@@H](CO)C(=O)O)[C@@H](C)O` (H-[Orn(CH(NH2)2)]VWYPYGSYLTASGS-OH): under “protein: Concanavalin A(ConA), PDB entry 1jyc”, the Kd was 46 µM (active).
Regarding `CC[C@H](C)[C@H](N)C(=O)N[C@H](C(=O)NCC(=O)NCC(=O)N[C@@H](Cc1ccc(O)cc1)C(=O)N1CCC[C@H]1C(=O)N[C@@H](Cc1c[nH]c2ccccc12)C(=O)N[C@@H](Cc1c[nH]c2ccccc12)C(=O)N[C@@H](CCSC)C(=O)O)C(C)C` (H-IVGGYPWWM-OH), under “protein: Hepatocyte growth factor HGF-Beta V495, PDB entry 4o3t”, the Kd is 43 µM (active).
On to `CC[C@H](C)[C@H](NC(=O)[C@@H]1CCCN1C(=O)CNC(=O)[C@H](C)N)C(=O)N[C@@H](CO)C(=O)N[C@@H](CC(C)C)C(=O)N[C@@H](CC(N)=O)C(=O)N[C@@H](Cc1c[nH]c2ccccc12)C(=O)N[C@@H](Cc1ccccc1)C(=O)N[C@@H](CCC(=O)O)C(=O)N[C@@H](CCC(=O)O)C(=O)N[C@@H](CC(C)C)C(=O)N[C@@H](CO)C(=O)N[C@@H](C)C=O` (H-AGPISLNWFEELSA-aldehyde), for which the equilibrium dissociation constant (Kd) (protein: Partner and localizer of BRCA2, PDB entry 3eu7) was 0.66 µM (active).
As for `CC[C@H](C)[C@@H]1NC(=O)[C@@](C)(NC(=O)[C@H](CCC(N)=O)NC(=O)[C@@H]2CCCN2C(=O)[C@H](Cc2c[nH]c3ccccc23)NC(=O)[C@@H](N)CCCNC(N)N)CCC/C=C\C/C=C/[C@@](C)(C(=O)N[C@@H](Cc2c[nH]cn2)C(=O)N[C@H](C(=O)N[C@@H](CCCNC(N)N)C(=O)N[C@@H](CCCNC(N)N)C(=O)N[C@H](C(=O)N[C@@H](Cc2c[nH]c3ccccc23)C(=O)O)C(C)C)C(C)C)NC(=O)[C@H](CC(=O)O)NC(=O)[C@H](CC(C)C)NC1=O` (H-[Orn(CH(NH2)2)]WPQ[S5]ILD[X1]HV[Orn(CH(NH2)2)][Orn(CH(NH2)2)]VW-OH; staple (Z) 5-9), the Kd (protein: Catenin beta-1, PDB entry 4djs) was 0.013 µM (active).
For the compound H-GCARSEG-OH, under “protein: WD repeat-containing protein 5, WDR5, PDB entry 4es0”, the Kd was 0.103 µM (active).
